The values that follow come from PubChem BioAssay (EPA / NIEHS).

Each structure is given as a SMILES string. A structure can be active in one record and inactive in another. The source made the active and inactive calls. The calls were made as follows: active = hit-call score of the fitted dose curve at least 0.9, where 1 is the maximum; inactive = score below 0.9.

Read-out in the assay: Interleukin 2 (IL2), IL2 (gene 3558)
In words: BSK_BT_xIL2: BioMAP Diversity Plus: BT Assay for Interleukin 2 (IL2) Biomarker Activity (AID 2284245). The note with it: primary human B cells with PBMC. Here is the method:
BSK_BT is a cell-based, multiplexed-readout assay that uses B cell and peripheral blood mononuclear cells, a human vascular primary cell co-culture, with measurements taken at 24 hours after chemical dosing in a microplate: 96-well plate.BSK_BT_xIL2 is an assay component measured in the BSK_BT assay. It measures secreted IL-2 related to regulation of gene expression using LumineX xMAP technology.Data from the assay component BSK_BT_xIL2 was analyzed at the endpoint, BSK_BT_xIL2, in the positive analysis fitting direction relative to DMSO as the negative control and baseline of activity. Using a type of cytokine quantitation reporter, gain or loss-of-signal activity can be used to understand protein changes. To generalize the intended target to other relatable targets, this assay endpoint is annotated to the 'cytokine' intended target family, where the subfamily is 'interleukins'.
The levels of cell surface (or secreted, indicated by the prefix "s") biomarker endpoints were measured by ELISA. Overt cytotoxicity to cells in confluent adherent cultures (all systems other than the BT system) was assessed by measuring total protein levels using sulforhodamine B (SRB) staining in parallel cultures at the time of biomarker measurements, indicated as SRB endpoints. For proliferation assays for adherent cell types, individual cell types are cultured at sub-confluence and relative cell numbers quantified by SRB staining at time points optimized for each system (48 h: 3C and CASM3C systems; 72 h: BT and HDF3CGF systems; 96 h: SAg system). SRB was performed by staining cells with 0.1% SRB after fixation with 10% TCA and reading wells at 560 nm.Viability and proliferation of PBMC (T cells) was quantified by Alamar Blue reduction for the SAg and BT systems. For PBMC viability (referred to as PBMC Cytotoxicity within the assay endpoint names), cells were plated (75,000/well in a 96-well plate) and then chemical samples added for 1 h before addition of activators, SEB and TSST-1 (20 ng/mL final concentration each). Cells were incubated for 90 h. Then, Alamar Blue (20 uL/well) (Invitrogen, Cat DAL1100) was added for 6 h, and the plates were read with a fluorescence microplate reader at 546/580 nm (excitation/emission). For PBMC proliferation, cells were plated and activated as above but incubated for only 16 h prior to addition of Alamar Blue. Plates were read after 6 h.
For the compound `CC(C)C(=O)C(C)C`, the result was inactive.

As for `O=Nc1ccc(O)cc1`, the result was inactive.

On to `CC1OC1C1CCC2(C)OC2C1` (configuration not stated), for which the outcome was inactive.

In the case of `C=CC=CC=CCCCCC`, the outcome was inactive.

For the compound `C=CCOCC(O)CCl` (configuration not stated), the outcome was inactive.

For `COCc1c(C(C)C)nc(C(C)C)c(/C=C/[C@@H](O)C[C@@H](O)CC(=O)O)c1-c1ccc(F)cc1`, the concentration at half-maximal activity (AC50) is 0.58 µM (active).

As for `c1ccc2c(c1)ccc1ncccc12`, the outcome was inactive.

With `S=C(NC1CCCCC1)NC1CCCCC1`, the AC50 was 27.6 µM (active).

Take `C/C=C\C/C=C/CCCCCCCCOC(C)=O`: the AC50 is 31.6 µM (active).

As for `COc1ccc2nc(N)sc2c1`, the result was inactive.

On to `CCCCCCCCCCCCCCCC[N+](C)(C)CC`, for which the AC50 is 1.26 µM (active).

Regarding `C#CC1(O)CC[C@H]2[C@@H]3CCC4=CCCC[C@@H]4[C@H]3CC[C@@]21C` (some centres not stated), the AC50 is 31.6 µM (active).

As to `c1ccc2c(c1)ccc1cc3c(ccc4ccccc43)cc12`, the AC50 was 0.0436 µM (active) and the result was inactive.

With `C=CCOc1c(Br)cc(Br)cc1Br`, the outcome was inactive.

As to `CCCCC/C=C\C/C=C\CCCCCCCC(=O)OC`, the AC50 is 28.9 µM (active).

In the case of `O=c1c2ccccc2oc2ccccc12`, the outcome was inactive.

For `CCCCCCCCc1ccc(Nc2ccc(CCCCCCCC)cc2)cc1`, the result was inactive.

`CCOc1nc(F)cc2nc(S(=O)(=O)Nc3c(Cl)cccc3C(=O)OC)nn12`: the result was inactive.

As to `C=CC(=O)OCC(Br)CBr` (configuration not stated), the AC50 was 24.5 µM (active).

Take `CC(C)(c1cc(Br)c(OCCO)c(Br)c1)c1cc(Br)c(OCCO)c(Br)c1`: the AC50 was 18.7 µM (active).

`N#[N+]c1ccc2c(S(=O)(=O)[O-])cccc2c1O`: the result was inactive.

For `O=C(Cl)c1cc(C(=O)Cl)cc(C(=O)Cl)c1`, the AC50 was 29.7 µM (active).

For `c1ccc(-c2ccccn2)nc1`, the result was inactive.

For the compound `CCCCC(CC)COC(=O)c1ccccc1O` (configuration not stated), the outcome was inactive.

Turning to `CCO[Si](CCCN=C=O)(OCC)OCC`, the result was inactive.

For `CCCCNc1ccc(NCCCC)c2c1C(=O)c1ccccc1C2=O`, the outcome was inactive.

The AC50 is the concentration at which the activity in the assay is half-maximal.
